# NPSR antag: antagonists of human neuropeptide S receptor cAMP signaling. Q6W5P4. CHO-NPSR cells, cAMP TR-FRET, antagonist mode. Potency, µM (doses to about 38.3 µM), for the others: at the highest dose activity change, negative = inhibition, most hits filed as inhibitors. 220,000 tested, 1% active. AID 1461; active means well fitted curve in the direction sought with a large enough effect; inconclusive means small, poorly fitted or top-dose-only effect, or another doubt; inactive means no such curve, though single readings can be large; an effect the other way counts as inactive or inconclusive; further: potency means the concentration at half of the fitted maximal effect; nearly all actives have a fitted effect of over 50% in size
# Target sequence (Q6W5P4 whole entry, looked up): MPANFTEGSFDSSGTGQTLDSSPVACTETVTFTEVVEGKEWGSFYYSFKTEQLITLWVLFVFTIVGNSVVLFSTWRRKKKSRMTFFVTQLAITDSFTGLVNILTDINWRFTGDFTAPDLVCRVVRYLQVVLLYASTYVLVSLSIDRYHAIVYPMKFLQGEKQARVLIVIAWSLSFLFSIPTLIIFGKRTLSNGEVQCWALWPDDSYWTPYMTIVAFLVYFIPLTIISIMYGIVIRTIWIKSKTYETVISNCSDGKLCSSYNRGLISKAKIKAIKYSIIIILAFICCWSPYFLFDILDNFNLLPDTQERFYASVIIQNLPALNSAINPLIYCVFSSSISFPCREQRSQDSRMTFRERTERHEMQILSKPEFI
# Sfp PPTase inh: inhibitors of Bacillus subtilis Sfp phosphopantetheinyl transferase. Q9F4F7. Biochemical Sfp PPTase activity, qHTS. Potency, µM, inactives show largest response in the series, negative = inhibition, most hits filed as inhibitors. 310,000 tested, 3.5% active. AID 1490; active means well fitted curve in the direction sought with a large enough effect; inconclusive means small, poorly fitted or top-dose-only effect, or another doubt; inactive means no such curve, though single readings can be large; an effect the other way counts as inactive or inconclusive;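 further: the enzyme is Sfp with the accession as filed and its product quenches rhodamine fluorescence; potency means the concentration at half of the fitted maximal effect; 0% = enzyme reaction without inhibitor and -100% = no enzyme wells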
#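 Fluorescence-quenching assay with 15 nM Sfp, 5 uM rhodamine-CoA and 12.5 uM BHQ-2-labelled ybbR peptide in pH 7.6 Hepes/MgCl2 buffer. Enzyme was pre-incubated with compound for 15 min at room temperature. Rate was taken from the 30-min fluorescence change (525/598 nm).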
# FBPA coupling cs: inhibits coupling enzyme system, counter-screen for aldolase hits | coupling enzyme system counterscreen, AmpLite Red fluorescence | AID 2472 | activity change, negative = inhibition, % at 58.2 µM, hits read low | 290,000 tested, 0.67% active; in the data active means activity change below about -30%
#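 Compounds tested against the coupling enzymes alone at 57.5 uM final; readout was AmpLite Red fluorescence (525/598 nm) after 20 min at RT.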
# ALDH1A1 block: ALDH1A1 (human) enzyme inhibition; Potency, µM (highest dose often 75.3 µM), without a hit: at the highest dose activity, negative = inhibition, most hits filed as inhibitors; AID 1030; 220,000 tested, 7.3% active; Purified ALDH1A1, NADH fluorescence, propionaldehyde substrate;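 further: potency means the concentration at half of the fitted maximal effect; plate controls were no enzyme wells and a reference inhibitor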
# RGS12 GoLoco inh: inhibitors of human Gai1-RGS12 GoLoco interaction (red fluorophore). Gai1:RGS12 GoLoco peptide FP, rhodamine, 10 min. AID 880. 230,000 tested, 0.44% active. Potency, µM (series often up to 61.6 µM), without a hit: at the highest dose activity, negative = inhibition, most hits filed as inhibitors. P63096; active means well fitted inhibition curve with a large enough effect, not every such curve was filed as active; inactive means no such curve, though single readings can be large or run the other way; further: potency means the concentration at half of the fitted maximal effect; nearly all actives have a fitted effect of over 30% in size
# Target sequence (P63096 whole entry, looked up): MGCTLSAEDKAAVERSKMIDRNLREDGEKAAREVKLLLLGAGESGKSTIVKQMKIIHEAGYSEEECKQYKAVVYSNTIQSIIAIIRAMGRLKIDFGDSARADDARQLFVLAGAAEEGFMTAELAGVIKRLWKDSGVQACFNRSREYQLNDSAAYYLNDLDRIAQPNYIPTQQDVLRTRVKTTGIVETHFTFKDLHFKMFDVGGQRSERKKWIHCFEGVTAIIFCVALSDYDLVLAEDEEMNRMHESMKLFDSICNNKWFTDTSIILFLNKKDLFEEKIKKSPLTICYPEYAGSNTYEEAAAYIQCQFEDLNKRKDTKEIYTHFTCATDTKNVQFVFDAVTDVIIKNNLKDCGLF
# JMJD2E inh: JMJD2E (human) inhibition; Potency, µM (series often up to 57.1 µM), inactives show top-dose activity change, negative = inhibition, most hits filed as inhibitors; JMJD2E catalytic domain, FDH-coupled NADH fluorescence (FDH is formaldehyde dehydrogenase); B2RXH2; 230,000 tested, 1.6% active;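 further: potency means the concentration at half of the fitted maximal effect; 0% = wells with enzyme and -100% = buffer wells without enzyme; nearly all actives have a fitted effect of over 50% in size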
# * hit, by the source's call; ? = inconclusive; / = no result shown; ! = not confirmed by another sample; [ ] = another dose, or the depositor's remark. Hits are enriched below; roughly 8.5% of the tested compounds scored in any of these assays. Unless noted, the call rests on the fitted dose curve; in most records, active means well fitted inhibition curve with a large enough effect (not every such curve was filed as active); inconclusive means small, poorly fitted or top-dose-only effect, or another doubt; inactive means no such curve, though single readings can be large or run the other way. Unless noted, on the % scale 0 is the no-effect control and ±100 the full control effect.
SMILES,NPSR antag,Sfp PPTase inh,FBPA coupling cs,ALDH1A1 block,RGS12 GoLoco inh,JMJD2E inh
COC(=O)/C(=C/c1cn(C)c2ccccc12)[N+](=O)[O-],-27%[46.1 µM],56µM*,-18,1.8µM*,27%,2%
Oc1ccc(/C=N/N=C(c2ccccc2)c2ccccc2)c(O)c1O,-47%,2.8µM*,-17,7.1µM*,5%,14µM*
CN(C)S(=O)(=O)c1cccc(NC(=O)c2ccc(N3CCOCC3)c([N+](=O)[O-])c2)c1,5%,?,-2,18µM*,6%,-4%
CCOc1ccc(NC(=O)CSc2nnnn2C2CCCC2)cc1,/,4%,-1,/,/,/
COc1ccccc1Nc1nc(-c2sc(N)nc2C)cs1,/,50µM*,-10,/,/,/
COc1ccccc1NC(=O)C(C)OC(=O)CCC1CCCCC1 (configuration not stated),/,2%,/,/,/,/
Oc1ccc(/C=N/NC(=S)NCCN2CCOCC2)c(O)c1,-5%,7%,-1,-3%,-7%,35µM*
COc1ccccc1NS(=O)(=O)c1cc(NC(=O)C(C)C)ccc1N1CCCCC1,-49%,40µM*,0,9.5µM*,-6%,-22%
CCOc1ccccc1N1CSC2=C(C#N)C(c3c(OC)ccc4ccccc34)CC(=O)N2C1 (configuration not stated),-11%[46.1 µM],3.2µM*,-49*,4.5µM*,-12%,7.9µM*
CN(Cc1ccccc1)C(=O)c1cn(C)c2ccc(S(=O)(=O)N3CCCC3)cc2c1=O,/,10%,/,/,/,/
COc1ccc(OC)c(NC=C2C(=O)OC3(CCCCC3)OC2=O)c1,?,-17%,-5,0.089µM*,3%,?
Cc1nc(NC(=O)c2ccccc2)sc1-c1csc(NCc2ccccc2)n1,?,6%,0,?,16%,-21%
Cc1ccc2c(c1)c1nnc(SCC(=O)Nc3cccc(Cl)c3C)nc1n2CC(=O)O,2%,-22%,13,?,-6%,9%
N#CC1=C(N)Oc2cc3ccccc3cc2C1c1cccs1 (configuration not stated),-8%[46.1 µM],79µM*,-7,?,4%,6%
O=C(Cn1c(=O)n(Cc2ccc(F)cc2)c(=O)c2ccccc21)NCC1CCCO1 (configuration not stated),/,10%,-7,/,/,/
Cc1ccc(C)c(N2CCN(Cc3nnnn3C3CCCCC3)CC2)c1,-11%[46.1 µM],79µM*,-2,?,-10%,-21%
COc1cc([N+](=O)[O-])cc(/C=N/NC(=O)c2cccnc2)c1O,14%[7.67 µM],1%,4,/,0%,8.9µM*
O=C(O)CS(=O)CC(=O)NCc1cccc(C(F)(F)F)c1 (configuration not stated),18%,5%,-5,2%,-27%,-11%
Oc1c(C=Nc2ccccc2Cl)[nH]c2ccccc12,-12%,?,-6,/,34%,?
O=C(CNC(=O)c1ccc(F)cc1)N/N=C/c1cc(Br)ccc1OC(=O)/C=C/c1ccco1,-22%,25µM*,-4,/,7%,-15%
NC(=O)c1ccccc1NC(=O)CC12CC3CC(CC(Br)(C3)C1)C2,/,8%,-1,/,/,/
CC1(C)CC(=O)/C(=C\c2cccc([N+](=O)[O-])c2)C(C)(C)N1,-47%,8%,2,-8%,-2%,3%
OCCN(Cc1ccccc1)C(=S)Nc1ccc(Cl)cc1Cl,-19%,?,-6,?,-6%,1%
CCC1(C(=O)c2ccc(Cl)cc2)C2c3ccccc3OC(=O)C21C(=O)Nc1ccccc1 (configuration not stated),0%,17%,-11,-1%,-3%,4%
C[C@H](C(=O)OCO/N=[N+](\[O-])N1CCCC1)c1cccc2ccccc12,/,56µM*,-19,/,/,/
SMILES,NPSR antag,Sfp PPTase inh,FBPA coupling cs,ALDH1A1 block,RGS12 GoLoco inh,JMJD2E inh
O=C[C@@H]1CCCN1C(=O)[C@@H]1CCCN1C(=O)OCc1ccccc1,/,56µM*,/,7.9µM*,-14%,/
Cc1nnc(N/N=C/c2cc(C)n(-c3ccc(F)cc3)c2C)n1N,27%,45µM*,-42*,-7%,3%,?
COc1ccc(C(=O)CSc2nnc(NC(=O)C3CC(=O)N(c4ccccc4C)C3)s2)cc1 (configuration not stated),-23%,-14%,0,11µM*,19%,-12%
O=C(NC(=S)Nc1nc2c(s1)CSc1ccccc1-2)c1ccccc1,?,45µM*,5,?,-15%,-27%
CCOC(=O)c1c(NC(=O)C(=O)N/N=C/c2ccccc2O)sc2c1CCCCC2,16%,4%,1,?,11%,32µM*
CCc1ccc(NC(=S)N(Cc2ccc(Cl)cc2)Cc2ccc(C(=O)O)cc2)cc1,-55%,18µM*,14,?,12%,-6%
O=C(N/N=C/c1[nH]c2ccccc2c1Cl)c1cccc(Br)c1,-2%,16%,-1,?,3%,?
O=C(O)CCN1C(=O)/C(=C\c2ccc(-c3nc4ccccc4s3)o2)SC1=S,13µM*,45µM*,-5,?,23%,-2%
Oc1c(/C=C/C=C/C=Nc2ccccc2)sc(=S)n1Cc1ccccc1,-13%,?,-10,/,-97%,?
O=C(Oc1coc(CSc2ncccn2)cc1=O)c1ccco1,39%,89µM*,1,-2%,18%,-4%
N[C@@H](COP(=O)(O)O)C(=O)O,3%[46.1 µM],40µM*!,0,4%,8%,2%
O=C(Cc1c[nH]c2ccccc12)N/N=C/c1ccccc1O,2%,9%,0,?,2%,25µM*
COC(=O)c1cnc(SCc2ccc([N+](=O)[O-])cc2)n1C,5%,20%,1,-4%,2%,-6%
CCN=c1scc(-c2ccc(F)cc2)n1/N=C/c1ccccn1,-22%,?,-1,?,6%,-14%
Cc1ccc(NC(=O)CSc2nnc(CN3CCOCC3)n2C)cc1C,6%,5%,2,32µM*,7%,5%
CC(=O)N1c2ccc(S(=O)(=O)N3CCCC(C(=O)NCc4ccccc4)C3)cc2CC1C (configuration not stated),/,10%,4,/,/,/
NC(=O)CN1C(=O)C2CCCCN2C(=O)c2ccccc21 (configuration not stated),1%[46.1 µM],3%,3,7%,3%,-1%
Cc1cc(NN)nc(Cc2ccccc2)n1,/,50µM*,0,/,/,/
O=C(CSc1ccncc1)Nc1ccc(S(=O)(=O)Nc2nccs2)cc1,7%,-3%,13,10µM*,68%,4%

# Screens deposited in PubChem by National Center for Advancing Translational Sciences (NCATS).
